Where “and” joins values, the source holds several entries; their conditions need not be identical. Equal values may be shown once. Inconclusive results are not listed. Calls of active or inactive are those of the source. Unless noted, calls follow the shape of the dose curve; as a rule, active = well fitted curve in the direction sought with a large enough effect; inconclusive = small, poorly fitted or top-dose-only effect, or another doubt; inactive = no such curve, though single readings can be large; an effect the other way counts as inactive or inconclusive.
Legend:
[1] = biological target: Cytochrome P450 1A2 (Homo sapiens) (UniProt P05177); test: p450-cyp1a2 (AID 410; calls by dose curve; also: potency is read from the fitted curve at half-maximal effect)
Chain of Cytochrome P450 1A2 (Homo sapiens) (P05177 whole entry, looked up): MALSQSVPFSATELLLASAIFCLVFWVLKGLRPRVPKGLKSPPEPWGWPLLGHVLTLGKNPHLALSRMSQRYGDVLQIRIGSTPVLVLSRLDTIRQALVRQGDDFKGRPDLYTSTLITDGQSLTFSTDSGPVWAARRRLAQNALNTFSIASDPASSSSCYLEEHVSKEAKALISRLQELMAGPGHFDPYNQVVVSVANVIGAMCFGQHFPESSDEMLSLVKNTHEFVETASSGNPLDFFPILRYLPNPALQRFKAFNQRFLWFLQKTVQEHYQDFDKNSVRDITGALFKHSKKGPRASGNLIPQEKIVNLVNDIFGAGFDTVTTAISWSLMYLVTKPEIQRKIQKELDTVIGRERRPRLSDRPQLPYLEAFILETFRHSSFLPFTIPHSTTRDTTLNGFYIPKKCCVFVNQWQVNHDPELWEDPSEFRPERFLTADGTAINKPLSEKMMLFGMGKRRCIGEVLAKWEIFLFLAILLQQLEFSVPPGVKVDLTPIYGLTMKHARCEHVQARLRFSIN
How it was run: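 O-Demethylation of luciferin 6' methyl ether by human CYP1A2 is monitored as luciferase luminescence. Substrate sits at Km (100uM); enzyme is 20nM. Values are scaled to 57 uM furafylline as maximal inhibition.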

[2] = biological target: Glucocorticoid receptor (Homo sapiens) (UniProt P04150); test: GR-GFP Redistribution (AID 450;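 active = compounds whose dose series gives a full or clear partial fitted curve of increased nuclear translocation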; also: potency is read from the fitted curve at half-maximal effect); conditions: U2OS GR-GFP nuclear translocation, laser cytometry, 2 h
Chain of Glucocorticoid receptor (Homo sapiens) (P04150 whole entry, looked up, the tested form may be a part): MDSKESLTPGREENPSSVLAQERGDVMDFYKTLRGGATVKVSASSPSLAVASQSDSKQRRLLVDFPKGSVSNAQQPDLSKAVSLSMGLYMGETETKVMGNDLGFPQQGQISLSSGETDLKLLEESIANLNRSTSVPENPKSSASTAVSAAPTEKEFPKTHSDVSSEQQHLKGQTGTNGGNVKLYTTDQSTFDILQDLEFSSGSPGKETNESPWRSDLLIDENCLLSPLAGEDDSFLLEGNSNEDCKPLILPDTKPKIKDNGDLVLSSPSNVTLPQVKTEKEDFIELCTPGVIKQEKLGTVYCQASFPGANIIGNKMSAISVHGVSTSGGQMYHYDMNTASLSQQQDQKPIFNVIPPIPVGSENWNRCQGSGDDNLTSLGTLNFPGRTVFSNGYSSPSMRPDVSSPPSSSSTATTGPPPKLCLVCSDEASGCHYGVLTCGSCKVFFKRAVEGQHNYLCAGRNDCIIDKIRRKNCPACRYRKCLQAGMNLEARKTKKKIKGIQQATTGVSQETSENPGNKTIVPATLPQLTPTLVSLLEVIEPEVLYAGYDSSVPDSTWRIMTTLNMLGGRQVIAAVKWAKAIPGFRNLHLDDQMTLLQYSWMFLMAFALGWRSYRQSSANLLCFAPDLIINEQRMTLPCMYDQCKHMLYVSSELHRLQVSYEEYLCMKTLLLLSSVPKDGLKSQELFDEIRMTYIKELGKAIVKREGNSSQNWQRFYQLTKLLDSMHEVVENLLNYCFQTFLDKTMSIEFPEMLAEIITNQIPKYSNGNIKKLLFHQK

[3] = biological target: Glucocorticoid receptor (Homo sapiens) (UniProt P04150); test: GR-EFC Redistribution (AID 451; calls by dose curve; also: potency is read from the fitted curve at half-maximal effect); conditions: CHO-K1 GR-EFC translocation, beta-gal luminescence, 2 h
How it was run: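 Translocation of GR-ED fusion to nuclear EA restores b-gal, read by luminescence after 1 h room-temperature detection. Engineered CHO-K1 biosensor cells, 1,000/well, exposed 2 h at 37 C to titrations up to 46 uM final.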

[4] = qHTS Assay for Lipid Storage Modulators (AID 1519; calls by dose curve; as to activity change, negative = inhibition: % is scaled to controls: 0 for no effect and ±100 for the full control effect); conditions: Drosophila S3 cells, BODIPY lipid droplet/cell ratio, laser cytometry, cells loaded with oleic acid
How it was run: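 Cells seeded at 5,000 per well were treated with compounds over a concentration series and loaded with oleic acid (400 uM, as added). Lipid droplet fluorescence (488 nm excitation, 500-530 nm channel) was read by laser-scanning cytometry and normalized to 20 uM Triacsin C.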

[5] = biological target: Ubiquitin carboxyl-terminal hydrolase 1 (Homo sapiens) (UniProt O94782); test: Inhibitors of USP1/UAF1: Pilot qHTS (AID 504865); also: potency is read from the fitted curve at half-maximal effect; nearly all actives have a fitted effect of over 35% in size
Chain of Ubiquitin carboxyl-terminal hydrolase 1 (Homo sapiens) (O94782 whole entry, looked up): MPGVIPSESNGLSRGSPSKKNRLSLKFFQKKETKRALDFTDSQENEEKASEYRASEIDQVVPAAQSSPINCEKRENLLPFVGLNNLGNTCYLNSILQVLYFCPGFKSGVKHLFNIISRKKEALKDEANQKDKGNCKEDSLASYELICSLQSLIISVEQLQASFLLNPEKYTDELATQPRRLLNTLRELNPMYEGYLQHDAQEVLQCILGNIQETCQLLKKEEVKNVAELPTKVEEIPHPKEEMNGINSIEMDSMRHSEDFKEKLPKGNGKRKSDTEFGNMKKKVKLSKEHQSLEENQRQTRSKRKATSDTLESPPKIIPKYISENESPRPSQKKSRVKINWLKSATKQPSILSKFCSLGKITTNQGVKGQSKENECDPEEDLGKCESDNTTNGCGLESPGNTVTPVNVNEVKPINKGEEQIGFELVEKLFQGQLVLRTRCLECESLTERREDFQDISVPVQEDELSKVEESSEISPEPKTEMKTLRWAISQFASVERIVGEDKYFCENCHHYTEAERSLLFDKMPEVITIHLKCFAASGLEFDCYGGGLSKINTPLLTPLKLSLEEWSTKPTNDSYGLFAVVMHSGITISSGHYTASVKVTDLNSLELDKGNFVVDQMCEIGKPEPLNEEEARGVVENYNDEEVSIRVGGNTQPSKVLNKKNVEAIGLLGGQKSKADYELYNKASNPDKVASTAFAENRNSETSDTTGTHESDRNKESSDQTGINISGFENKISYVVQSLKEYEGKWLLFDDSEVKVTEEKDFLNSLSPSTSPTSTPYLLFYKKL
How it was run: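 In 50mM HEPES pH 7.8 containing 0.5mM EDTA, 1mM TCEP, 0.1 mg/ml BSA and 0.01% Tween-20, 1nM USP1/UAF1 is exposed to compound for 15 min, then Ub-Rho (150nM final) is added and fluorescence is read over time.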

[6] = biological target: DNA dC->dU-editing enzyme APOBEC-3G (Homo sapiens) (UniProt Q9HC16); test: qHTS for inhibitors of Vif-A3G interactions: Validation (AID 588379); also: 0% is about no effect
Chain of DNA dC->dU-editing enzyme APOBEC-3G (Homo sapiens) (Q9HC16 whole entry, looked up): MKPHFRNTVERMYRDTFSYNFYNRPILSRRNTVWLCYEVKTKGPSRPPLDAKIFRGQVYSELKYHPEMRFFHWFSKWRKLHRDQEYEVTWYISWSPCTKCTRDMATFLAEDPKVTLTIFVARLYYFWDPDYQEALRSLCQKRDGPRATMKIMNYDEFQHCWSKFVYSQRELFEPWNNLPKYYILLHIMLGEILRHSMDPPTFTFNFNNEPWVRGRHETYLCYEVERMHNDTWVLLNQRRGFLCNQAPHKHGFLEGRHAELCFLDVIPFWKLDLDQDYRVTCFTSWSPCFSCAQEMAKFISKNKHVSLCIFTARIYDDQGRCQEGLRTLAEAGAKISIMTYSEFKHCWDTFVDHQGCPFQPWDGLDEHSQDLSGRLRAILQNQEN
How it was run: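 Yellow fluorescence (Ex 488, Em 500-530) of Vif-coexpressing HeLa A3G-eYFP cells, scanned by Acumen cytometer, reports blocked A3G degradation. Cells plated at 700/well overnight at 37 deg C before compound addition, then a further overnight compound incubation at 37 deg C.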

[7] = Confirmatory screen GU Rhodamine qHTS for Zika virus inhibitors qHTS (AID 1347157); also: potency is read from the fitted curve at half-maximal effect; nearly all actives have a fitted effect of over 70% in size
How it was run: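 Percent inhibition came from the 15-min rise in Rhodamine110 fluorescence (1.5 microM substrate, ~15% conversion), normalized to no-inhibitor and no-enzyme wells and Hill-fitted. Unlinked protease, 25 nM, pH 8.0 Tris buffer; compounds up to 114 microM, 15-min preincubation.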

[8] = Confirmatory screen NINDS Rhodamine qHTS for Zika virus inhibitors (AID 1347161); also: potency is read from the fitted curve at half-maximal effect; nearly all actives have a fitted effect of over 60% in size
How it was run: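 Percent inhibition, normalized to uninhibited and enzyme-free controls, is fitted to a 4-parameter Hill equation. Fluorescence change comes from a 15-min cleavage of 1.5 microM bis-peptide Rhodamine110 substrate by 25 nM linked NS2B-NS3 at room temperature.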

[9] = test system: Zika virus NS2B-NS3 protease (linked); test: 384 well plate NINDS AMC confirmatory qHTS for Zika virus inhibitors (AID 1347163); also: potency is read from the fitted curve at half-maximal effect; nearly all actives have a fitted effect of over 50% in size
How it was run: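 Fluorescence at 355/460 nm was read after 25 minutes of cleavage of 30 microM Ac-VKTGKR-AMC at room temperature, in the dark. Before substrate addition, compounds (up to 1 mM final) sat ~15 minutes with 5, 30 or 60 nM linked protease. Signals were normalized to no-enzyme and no-inhibitor wells.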

[10] = test system: Zika virus NS2B-NS3 protease (linked construct); test: 384 well plate NINDS Rhodamine confirmatory qHTS for Zika virus inhibitors (AID 1347164);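 also: fluorescence from protease cleavage of Ac-LKRR-rhodamine 110 substrate; potency is read from the fitted curve at half-maximal effect; nearly all actives have a fitted effect of over 65% in size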
How it was run: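 Enzyme (final 5/30/60 nM) + cpd (DMSO), ~15 min; add Ac-LKRR-Rd 10 microM final; 25 min RT, dark; FI ex 485/em 538; normalized to no-enzyme, no-inhibitor ctrls; aprotinin intraplate ctrl.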

[11] = Primary qHTS for small molecule stabilizers of the endoplasmic reticulum resident proteome: Secreted ER Calcium Modulated Protein (SERCaMP) assay (AID 1508630); also: % is scaled to controls: 0 for no effect and ±100 for the full control effect
How it was run: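 The SH-SY5Y reporter protocol was run at 3 concentrations up to 38.3 uM (primary) or 11 concentrations (follow-up): 16 h compound, 100 nM thapsigargin for 4 h, then extracellular luciferase luminescence.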

[12] = ZIKV-mCherry secondary qHTS for Zika virus inhibitors (AID 1347158); also: top concentration of the series differs between compounds
How it was run: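 Compounds were tested in Vero monkey kidney cells infected with recombinant mCherry-expressing Zika virus at MOI 1 for 48-72 h at 37 °C. Fixed cells were nuclear-stained and imaged, and infection rate was taken as the fraction of mCherry-positive cells.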

[13] = Tertiary RLuc qRT-PCR qHTS assay for Zika virus inhibitors (AID 1347169); also: top concentration of the series differs between compounds; % is scaled to controls: 0 for no effect and ±100 for the full control effect; nearly all actives have a fitted effect of over 55% in size
How it was run: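 Vero, 1,000 cells/well, o/n 37 C; cpd pinned in DMSO; ZIKV-RLuc Cambodian, MOI 1-2, 48-72 h 37 C; live-cell RLuc substrate, lum read at 1-1.5 h.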

[14] = biological target: Rap guanine nucleotide exchange factor 3 (Homo sapiens) (UniProt O95398); test: Confirmatory qHTS for antagonist of cAMP-regulated guanine nucleotide exchange factor 3 (EPAC1) (AID 1645880); also: potency is read from the fitted curve at half-maximal effect; nearly all actives have a fitted effect of over 55% in size
Chain of Rap guanine nucleotide exchange factor 3 (Homo sapiens) (O95398 whole entry, looked up): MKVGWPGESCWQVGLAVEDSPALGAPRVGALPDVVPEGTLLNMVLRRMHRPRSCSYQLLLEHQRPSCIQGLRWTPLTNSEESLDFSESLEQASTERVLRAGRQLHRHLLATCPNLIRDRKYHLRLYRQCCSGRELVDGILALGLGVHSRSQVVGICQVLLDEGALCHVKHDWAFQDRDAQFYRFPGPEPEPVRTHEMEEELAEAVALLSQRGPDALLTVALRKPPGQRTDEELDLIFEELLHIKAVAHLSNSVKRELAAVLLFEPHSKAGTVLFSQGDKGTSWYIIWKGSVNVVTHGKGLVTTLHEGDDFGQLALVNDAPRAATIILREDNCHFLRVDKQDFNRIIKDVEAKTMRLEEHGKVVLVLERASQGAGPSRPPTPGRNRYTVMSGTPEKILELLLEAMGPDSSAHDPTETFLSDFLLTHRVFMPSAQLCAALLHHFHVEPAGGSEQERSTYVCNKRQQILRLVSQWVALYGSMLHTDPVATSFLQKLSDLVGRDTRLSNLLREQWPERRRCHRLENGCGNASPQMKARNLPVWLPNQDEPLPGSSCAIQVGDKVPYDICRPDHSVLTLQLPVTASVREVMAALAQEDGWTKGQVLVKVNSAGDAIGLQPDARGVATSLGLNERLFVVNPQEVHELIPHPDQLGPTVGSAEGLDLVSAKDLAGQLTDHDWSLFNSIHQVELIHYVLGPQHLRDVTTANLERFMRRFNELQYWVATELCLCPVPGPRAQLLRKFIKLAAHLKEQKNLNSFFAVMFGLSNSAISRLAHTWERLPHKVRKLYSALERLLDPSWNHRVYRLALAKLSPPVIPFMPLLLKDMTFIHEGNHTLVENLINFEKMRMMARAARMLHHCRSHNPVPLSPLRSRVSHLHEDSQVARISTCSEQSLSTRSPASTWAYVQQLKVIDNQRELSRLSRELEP
How it was run: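 Released BODIPY-GDP fluoresces less than Rap1-bound BODIPY-GDP; the signal is followed at 480/540 nm at 5-min intervals over 30 min, after 5 min at room temperature. Reactions contain 100 nM EPAC1, 250 nM RAP1B-BODIPY-GDP and 50 uM GDP; results are normalized to ATA and DMSO.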

[15] = biological target: Rap guanine nucleotide exchange factor 3 (Homo sapiens) (UniProt O95398); test: Confirmatory qHTS for agonist of cAMP-regulated guanine nucleotide exchange factor 3 (EPAC1) (AID 1645881);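 also: EPAC1 catalysed release of BODIPY-GDP from Rap1B seen as fluorescence loss; 100% = effect of cAMP agonist control; nearly all actives have a fitted effect of over 75% in size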
[16] = biological target: Rap guanine nucleotide exchange factor 4 (Homo sapiens) (UniProt Q8WZA2); test: Confirmatory qHTS for agonist of cAMP-regulated guanine nucleotide exchange factor 4 (EPAC2) (AID 1645884);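 also: nucleotide exchange releases bodipy-GDP from Rap1 and this lowers its fluorescence; % is scaled to controls: 0 for no effect and ±100 for the full control effect; nearly all actives have a fitted effect of over 65% in size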
Chain of Rap guanine nucleotide exchange factor 4 (Homo sapiens) (Q8WZA2 whole entry, looked up): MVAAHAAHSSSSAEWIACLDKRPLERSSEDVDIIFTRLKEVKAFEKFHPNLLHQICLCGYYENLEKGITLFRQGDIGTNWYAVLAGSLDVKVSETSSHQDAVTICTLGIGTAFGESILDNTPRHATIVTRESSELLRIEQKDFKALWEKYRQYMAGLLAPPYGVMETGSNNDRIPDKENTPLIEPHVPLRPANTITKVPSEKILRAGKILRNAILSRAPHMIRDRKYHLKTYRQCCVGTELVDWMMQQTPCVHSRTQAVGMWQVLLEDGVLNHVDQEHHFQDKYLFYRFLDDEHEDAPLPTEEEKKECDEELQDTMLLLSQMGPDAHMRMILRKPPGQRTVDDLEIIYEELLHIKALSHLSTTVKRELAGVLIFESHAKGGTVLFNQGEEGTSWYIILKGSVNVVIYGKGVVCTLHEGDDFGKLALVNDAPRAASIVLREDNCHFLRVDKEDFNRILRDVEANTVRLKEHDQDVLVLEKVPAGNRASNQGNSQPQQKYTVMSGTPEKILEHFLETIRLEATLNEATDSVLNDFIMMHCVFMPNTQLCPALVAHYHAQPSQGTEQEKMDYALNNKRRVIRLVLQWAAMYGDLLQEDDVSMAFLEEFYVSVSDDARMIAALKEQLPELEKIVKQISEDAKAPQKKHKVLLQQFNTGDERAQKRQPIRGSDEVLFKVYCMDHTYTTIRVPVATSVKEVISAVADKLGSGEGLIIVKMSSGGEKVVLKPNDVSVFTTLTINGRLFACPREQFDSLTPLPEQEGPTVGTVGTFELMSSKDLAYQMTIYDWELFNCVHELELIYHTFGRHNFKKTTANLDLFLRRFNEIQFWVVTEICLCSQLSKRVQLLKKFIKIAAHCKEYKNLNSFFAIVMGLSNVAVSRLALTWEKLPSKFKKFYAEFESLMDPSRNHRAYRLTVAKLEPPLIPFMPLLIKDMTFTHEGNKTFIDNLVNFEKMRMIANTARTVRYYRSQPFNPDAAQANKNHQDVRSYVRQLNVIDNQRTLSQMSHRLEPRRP

[17] = biological target: Rap guanine nucleotide exchange factor 4 (Homo sapiens) (UniProt Q8WZA2); test: Confirmatory qHTS for antagonist of cAMP-regulated guanine nucleotide exchange factor 4 (EPAC2) (AID 1645885); also: % is scaled to controls: 0 for no effect and ±100 for the full control effect; nearly all actives have a fitted effect of over 25% in size
[18] = biological target: Rap guanine nucleotide exchange factor 3 (Homo sapiens) (UniProt O95398); test: Counterscreen qHTS for antagonist of cAMP-regulated guanine nucleotide exchange factor 3 (EPAC1) (AID 1645888); also: % of control where 0% means no effect
How it was run: (§1)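 Rap1B-BODIPY-GDP 250 nM + GDP 50 uM; cpds 7-pt, final 9.74 nM–152 uM (activator mode) or from 7.32 nM upwards (inhibitor mode); RT; FI 480/540 nm at 5 and 30 min, then ± cAMP, reread.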

[19] = biological target: Rap guanine nucleotide exchange factor 3 (Homo sapiens) (UniProt O95398); test: Counterscreen qHTS for agonist of cAMP-regulated guanine nucleotide exchange factor 3 (EPAC1) (AID 1645889); also: % of control where 0% means no effect; nearly all actives have a fitted effect of over 40% in size
How it was run: as §1

O=C(Nc1ccc(C(=O)Nc2ccc(C(=O)Nc3ccc(S(=O)(=O)O)c4cc(S(=O)(=O)O)cc(S(=O)(=O)O)c34)cc2)cc1)Nc1ccc(C(=O)Nc2ccc(C(=O)Nc3ccc(S(=O)(=O)O)c4cc(S(=O)(=O)O)cc(S(=O)(=O)O)c34)cc2)cc1
-4.46%: max response ([4]; measured here: cell count channel max response)
0.0462%: max response ([4]; measured here: lipid channel max response)
inactive: Potency [2] > 46 µM | Potency [3] > 46 µM | activity change, negative = inhibition ([4]; at 57.5 µM (top of the series)) 5.27% | Potency [6] | Potency [11]
active: Potency [1] 31.6 µM | Potency [5] 39.8 µM | Potency [7] 2 µM | Potency [8] 2.24 µM and 1.26 µM | Potency [9] 39.8 µM | Potency [10] 2.51 µM

COC(=O)c1ccc([C@H]2Nc3ccc(S(=O)(=O)Nc4ccc(C)cc4)cc3[C@H]3C=CC[C@H]32)cc1
active: Potency [7] 25.1 µM | Potency [8] 17.8 µM | Potency [10] 100 µM
inactive: Potency [12] | Potency [13]

COc1ccc(NS(=O)(=O)c2ccc3c(c2)[C@H]2C=CC[C@H]2[C@@H](c2ccc(C(=O)O)cc2)N3)cc1
active: Potency [7] 20 µM | Potency [8] 3.16 µM | Potency [9] 79.4 µM | Potency [10] 20 µM | Potency [14] 19 µM
inactive: Potency [12] | Potency [13] | outcome [15] | outcome [16] | Potency [17] | outcome [18] | Potency [19]
